Only some compounds are listed: those with a hit (about 21% of all), similar ones and a draw of the others.
IL-1B inflam inh = blocks inflammasome-driven IL-1 beta release; activity change, % at 57.5 µM; AID 743279; 360,000 tested, 4.7% active; THP-1 LPS/ATP IL-1B secretion, AlphaLISA, 16 h; hits give low values; in the data active = activity change below about -50%; inconclusive = mostly about -30% to -49%; also: % is scaled to controls: 0 for no effect and ±100 for the full control effect
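THP-1 cells pretreated 1 hr with compounds (up to 57.5 uM final), then stimulated with LPS (250 ng/mL final) plus ATP (1.25 mM final); secreted IL-1B measured by AlphaLISA after 16 hr, decreased signal indicating inhibition.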
DRD3 antagonist = blocks the human D3 dopamine receptor; P35462; D3R cells, DiscoveRx beta-arrestin luminescence, antagonist mode; hits give low values; max response, negative = inhibition, %; 360,000 tested, 2.5% active; AID 652054; in the data active = max response below about -50%; inconclusive = no clear call, values can overlap the other calls; also: % is scaled to controls: 0 for no effect and ±100 for the full control effect
Target sequence (P35462 whole entry, looked up): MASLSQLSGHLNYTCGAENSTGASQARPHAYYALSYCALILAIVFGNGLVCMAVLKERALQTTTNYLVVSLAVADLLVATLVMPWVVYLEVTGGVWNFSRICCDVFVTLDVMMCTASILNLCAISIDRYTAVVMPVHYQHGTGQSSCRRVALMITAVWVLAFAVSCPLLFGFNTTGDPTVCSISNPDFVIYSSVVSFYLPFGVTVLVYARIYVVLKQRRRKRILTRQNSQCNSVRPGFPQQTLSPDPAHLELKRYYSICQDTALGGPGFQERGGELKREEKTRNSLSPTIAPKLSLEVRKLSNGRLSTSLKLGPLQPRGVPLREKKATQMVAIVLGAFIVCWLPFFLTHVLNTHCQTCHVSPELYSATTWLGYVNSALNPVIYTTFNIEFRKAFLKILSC
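Cells expressing the human receptor were seeded at 1500 cells/well, incubated overnight at 37 degrees C in 5% CO2, then exposed to library compounds with dopamine controls for 90 minutes at 37 degrees C before luminescent detection.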
TDP1 cell noCPT = qHTS for Inhibitors of human tyrosyl-DNA phosphodiesterase 1 (TDP1): qHTS in cells in absence of CPT | 420,000 tested, 15% active | Potency, µM (doses to about 46.2 µM), for the others: at the top dose activity change, negative = growth inhibition, usual class: inhibitors | DT40 Tdp1-/- hTDP1 cells, no CPT, ATP luminescence, 48 h | AID 686978, 2013; also: potency is read from the fitted curve at half-maximal effect; % is scaled to controls: 0 for no effect and ±100 for the full control effect; nearly all actives have a fitted effect of over 55% in size
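Compound effects on proliferation are scored in DT40 Tdp1-/-;hTDP1 cells in the absence of CPT. ATP levels (CellTiter-Glo luminescence) are recorded after a ≥48 hr, 37 °C incubation.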
D3 ag = activates the human D3 dopamine receptor | P35462 | D3R DiscoveRx beta-arrestin cells, luminescence, 90 min | max activation, % | 410,000 tested, 0.58% active; in the data active = max activation above about 30%; also: 0% is about no effect
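Agonist-mode cell screen: cells plated at 1500/well and incubated overnight at 37 °C, then exposed to library compounds for 90 min at 37 °C. Detection reagent was added for 30–60 min at room temperature, and luminescence was read.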
ClpP mod = qHTS Assay for Activators of ClpP; purified B. subtilis ClpP, FRET peptide cleavage, 20 min; Potency, µM (titrated, usually from 57.5 µM), for inactives: top-dose activity change, negative = active; 340,000 tested, 1.9% active; AID 651965, 2013; active = well fitted falling curve with a large enough effect; inconclusive = small, poorly fitted or top-dose-only effect; inactive = no such curve, though single readings can be large or run the other way; also: potency is read from the fitted curve at half-maximal effect; the source files actives as falling curves though it sought activators and does not explain the sign; nearly all actives have a fitted effect of over 65% in size
Target sequence (P80244 whole entry, looked up): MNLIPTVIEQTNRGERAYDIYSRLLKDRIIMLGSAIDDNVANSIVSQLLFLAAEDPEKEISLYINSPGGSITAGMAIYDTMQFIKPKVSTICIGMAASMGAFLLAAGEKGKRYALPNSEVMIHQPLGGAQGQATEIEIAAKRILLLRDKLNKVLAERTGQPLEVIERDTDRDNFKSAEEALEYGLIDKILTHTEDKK
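Buffer: 100 mM Tris/HCl pH8, 100 mM KCl, 0.05% low protease BSA, 2.5% glycerol, 0.01% Tween-20. ClpP 10 microg/mL final; 20 min RT; delta FRET normalized to ADEP and DMSO controls.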
TDP1 cell CPT = growth inhibition of DT40 Tdp1-/-;hTDP1 cells with camptothecin (screen for TDP1 inhibitors). Potency, µM (doses to about 46.2 µM), for the others: top-dose activity change, negative = growth inhibition, hits mostly inhibitors. 420,000 tested, 12% active. chicken DT40 Tdp1-/-;hTDP1 cells + 20 nM CPT, ATP luminescence, 48 h; also: potency is read from the fitted curve at half-maximal effect; % is scaled to controls: 0 for no effect and ±100 for the full control effect; nearly all actives have a fitted effect of over 55% in size
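Chicken DT40 Tdp1-/- cells stably complemented with human TDP1 were seeded at 400 cells/well in medium containing 20 nM camptothecin, exposed to pin-transferred compounds, and grown at 37 °C for at least 48 hr. Viability was read as ATP luminescence.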
Starred values were filed as active, the others as inactive; i = inactive; u = inconclusive; x = no result given. Unless noted, calls follow the shape of the dose curve; as a rule, active = well fitted inhibition curve with a large enough effect; inconclusive = small, poorly fitted or top-dose-only effect; inactive = flat fitted curve, though single readings scatter.

SMILES	IL-1B inflam inh	DRD3 antagonist	TDP1 cell noCPT	D3 ag	ClpP mod	TDP1 cell CPT
CC(C)(CO)NC(=O)Nc1ccc(Cl)c(Cl)c1	-2.2	-10.5	-15.3%	-11.4	x	21.4%
CCOc1ccc(N2C(=O)Nc3ccc(Br)cc3C2(O)C(=O)NCCN(C)C)cc1 (stereo unspecified)	1.1	-6.0	0.7%	1.7	1.0%	-0.1%
Cc1onc(-c2c(F)cccc2Cl)c1C(=O)N(Cc1ccccc1)C(C)C	12.4	-17.1	9.2µM*	-3.2	x	u
CCN(CC)c1nc2c(c(=O)n(C)c(=O)n2C)n1CC(=O)c1ccccc1	43.0	-3.5	23.1µM*	-12.0	0.6%	u
CN(C)c1nccc(Nc2ccccc2)c1C#N	-9.5	0.0	20.6µM*	9.6	0.6%	u
CCCc1[nH][nH]c(=O)c1C(c1ccc(Cl)cc1)C(C#N)C#N (stereo unspecified)	-82.5*	1.8	-22.6%	0.1	-1.1%	-12.1%
CCN(CC)CCNC(=O)c1ccc2nc(CCc3ccccc3)oc2c1	x	x	u	-7.6	2.1%	u
S=c1sc2c(Cl)ncnc2n1-c1ccccc1	-96.3*	-61.4*	10.3µM*	-5.8	1.5%	16.4µM*
Cc1cc2c(cc1S(=O)(=O)N1CCN(c3ccccc3)CC1)OCCN2C	6.8	-16.3	-25.7%	-6.5	0.2%	7.31µM*
O=c1c2ccccc2nc(/C=C/c2ccc(Br)cc2)n1CCO	-82.8*	-2.3	23.1µM*	-10.3	x	u
CCN(CC)C(=O)Cn1c(=O)n(Cc2ccc(C(=O)NCCc3ccc(OC)c(OC)c3)cc2)c(=O)c2ccccc21	x	x	u	1.4	-2.1%	u
COc1ccc(-c2nc3ccccc3s2)cc1	34.2	23.8	-25.7%	1.9	4.4%	-17.1%
O=C(CN1C(=O)C2CCCCN2c2ccc(C(=O)N3CCCC3)cc21)NCc1ccccc1F (stereo unspecified)	x	x	-18.0%	1.9	-2.8%	u
O=C(Nc1cccc(Oc2ccccc2)c1)C1Cc2c(-c3cccc(F)c3)ccnc2O1 (stereo unspecified)	u	1.9	u	11.9	-17.2%	u
Cc1ccc(-n2nnnc2SCC(=O)NCC2(N3CCCCC3)CCCCC2)c(C)c1	-57.3*	-20.3	-9.7%	-17.0	-2.1%	-23.0%
Cc1ccn2c(=O)cc(CSc3nnc(NC(=O)c4ccccc4Cl)s3)nc2c1	x	x	u	3.7	-6.9%	-1.2%
CCN(CC)S(=O)(=O)c1ccc(S(=O)(=O)NCC2CCCO2)cc1 (stereo unspecified)	-7.6	-5.5	8.2%	-16.7	-0.2%	-5.5%
O=C(NCc1ccccc1)c1ccc(-c2ccccc2F)o1	-20.9	u	-5.5%	-22.7	-27.3%	-19.1%
COc1ccc(OC)c(S(=O)(=O)Nc2ccc(-c3ccc4nnc(C)n4n3)cc2)c1	36.0	1.5	8.2µM*	0.8	-5.2%	8.2µM*
CCCCCC(=O)N1C[C@H](O)[C@@H](n2cc(-c3ccc(F)cc3)nn2)C[C@@H]1c1ccc(C)cc1	u	-15.6	u	-1.8	0.8%	u
Cc1cc(C)cc(C(=O)NCC(=O)N2CCN(c3cccc(Cl)c3)CC2)c1	-69.6*	9.0	u	22.7	x	u
COc1ncc2nc(-c3cccs3)c(=O)n(Cc3cccs3)c2n1	x	x	8.8%	x	x	20.1%
Cc1ccc(-n2c3nc(=O)n(C)c(=O)c-3cc3c(Cl)cccc32)c(C)c1	x	x	u	-2.8	38.7%	-14.5%
Cc1cccc(-c2csc(NC(=O)c3cnccn3)c2C(=O)OC(C)C)c1	34.2	5.9	-24.1%	0.2	-1.0%	u
Oc1c(C=NCc2ccncc2)sc2ccccc12	0.0	-100.5*	-3.6%	4.8	-10.4%	-5.0%
SMILES	IL-1B inflam inh	DRD3 antagonist	TDP1 cell noCPT	D3 ag	ClpP mod	TDP1 cell CPT
COc1ccc(-n2ncc(S(=O)(=O)c3ccccc3)c2-c2ccc(Cl)cc2)cc1	u	22.4	20.6µM*	-0.9	u	25.9µM*
COc1ccccc1/C=C/C1(C(=O)NC2CCCC2)CC(=O)N1c1ccc(F)cc1 (stereo unspecified)	-88.9*	-5.2	u	-7.8	-14.8%	18.4µM*
CC1(C)CC(=O)C2=C(C1)NC(=O)NC2c1ccc(Cl)cc1 (stereo unspecified)	-13.3	-11.3	u	-2.2	x	4.2%
O=C(c1ccc(CNS(=O)(=O)c2ccc(Br)cc2)cc1)N1CCCCC1	21.2	0.2	u	-7.4	0.5%	u
CC1CCN(C(=O)CSc2nc3c(c(=O)n2C)SC(C)C3)CC1 (stereo unspecified)	i	0.2	20.6µM*	-6.9	-0.2%	u
COc1cccc(NC(=O)Cn2c(=O)n(CCCCC(=O)NCc3ccc4c(c3)OCO4)c(=O)c3ccccc32)c1	x	x	u	11.0	u	u
CCCNC(=O)N1N=C(c2ccc(N)cc2)c2cc3c(cc2[C@H]1C)OCO3	x	x	-17.4%	x	x	9.5%
COc1ccc(/C=C(/NC(=O)c2ccccc2)c2nc3ccccc3[nH]2)cc1OC	33.3	-2.5	u	2.0	-7.7%	u
Cc1cccc(N2CCN(C(=O)c3ccc(NC(=O)c4nsc5ccccc45)cc3)CC2)c1C	x	x	u	2.6	-16.4%	u
CCN1CCN(c2c(Cl)cccc2NC(=O)c2ccco2)CC1	-68.1*	u	u	-6.4	-1.3%	-20.7%
CN(Cc1nc2ccccc2[nH]1)C(=O)C1CCC(=O)N(CCc2cccc(F)c2)C1 (stereo unspecified)	-8.7	6.1	13.2%	1.3	-1.9%	-6.8%
O=C(OCc1ccc(Cl)c(Cl)c1)c1cccnc1Cl	7.9	9.3	3.5%	-5.3	x	20.3%
Cc1nn(-c2ccccc2)c(N)c1-c1ccccc1	-2.5	2.9	11.1%	1.2	0.1%	3.3%
CCOC(=O)N1CCN(Cc2ccc3c(c2)CN(C(=O)c2ccc(C#CC(C)(C)O)o2)CCO3)CC1	x	x	9.2µM*	x	x	u
O=C(NCCC(=O)N1CCN(c2cccc(Cl)c2)CC1)c1ccc(Br)cc1	-54.8*	-9.1	u	-18.4	-3.0%	u
Cc1c(C(=O)N2CCC(C)CC2)c(S(=O)(=O)NCc2ccc(Cl)cc2)c(C)n1C	x	x	-26.5%	-14.4	1.9%	u
